# Where “and” joins values, the source holds several entries; their conditions need not be identical. Equal entries are not always repeated. Structures can show the parent of a compound that is named as a salt. Screen size: about 5,800 compounds; about 620 (11%) showed activity. The full list was thinned out, with actives kept by preference. Values without a mark were called inactive.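 The calls were made as follows: active = score above a cut-off or among the top three wells of a plate; in these data no inactive exceeds 0.85.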
# Tested on: primary human hepatic stellate cells (donor 1)
# Test: scaled lipid accumulation score (0 = DMSO-like, 1 = nortriptyline-like); higher = stronger HSC inactivation (lipid re-accumulation), active = hit call of the paper
# Settings: 48 h
# [1] = library stock concentration: 1 mM
# [2] = library stock concentration: 10 mM
# [3] = library stock concentration: 3.33 mM
# [4] = library stock concentration: 80 uM
# [5] = library stock concentration: 400 uM
# [6] = library stock concentration: 2 mM
# [7] = library stock concentration: 6.2 mM
# [8] = library stock concentration: 5.1 mM
# [9] = library stock concentration: 13.5 mM
structure (smiles),measurement,setting,value
"CCCCC/C=C\C/C=C\CCCC/C=C\CCCC(=O)O [5(Z),11(Z),14(Z)-Eicosatrienoic Acid]",scaled lipid accumulation score,[1],≤ 0
CC(S)C(=O)NCC(=O)O (stereo not drawn),scaled lipid accumulation score,[2],≤ 0
CC(S)C(=O)NCC(=O)O (stereo not drawn) [Tiopronin],scaled lipid accumulation score,[3],≤ 0
same,scaled lipid accumulation score,[2],≤ 0
CCCCCCCC/C=C\CCCCCCCCCCCC(=O)O [13(Z)-Docosenoic Acid],scaled lipid accumulation score,[1],0.016
"CCC(CO)Nc1nc(NCc2ccccc2)c2ncn(C(C)C)c2n1 [Roscovitine, (S)-Isomer]",scaled lipid accumulation score,[3],≤ 0
CC1(C)S[C@@H]2[C@H](/N=C/N3CCCCCC3)C(=O)N2[C@H]1C(=O)O,scaled lipid accumulation score,[2],≤ 0
CCCCC[C@@](C)(O)/C=C/[C@H]1C=CC(=O)[C@@H]1C/C=C\CCCC(=O)O [15(R)-15-methyl Prostaglandin A2],scaled lipid accumulation score,[1],≤ 0
"CCCCc1c(-c2ccc(O)cc2)[nH]c2nccnc12 [Aloisine A, RP107]",scaled lipid accumulation score,[3],≤ 0
O=C(O)COc1cccc(-c2ocnc2-c2nc(-c3ccccc3)c(-c3ccccc3)o2)c1,scaled lipid accumulation score,[2],≤ -0.006
OCCOCCN1CCN(C2=Nc3ccccc3Sc3ccccc32)CC1,scaled lipid accumulation score,[2],0.251
OCCOCCN1CCN(C2=Nc3ccccc3Sc3ccccc32)CC1 [Quetiapine fumarate],scaled lipid accumulation score,library stock concentration: 2.3 mM,0.28
O=C(O)C=CC(=O)O.OCCOCCN1CCN(C2=Nc3ccccc3Sc3ccccc32)CC1.OCCOCCN1CCN(C2=Nc3ccccc3Sc3ccccc32)CC1 [Quetiapine Fumarate],scaled lipid accumulation score,[2],1.06 (active)
OCCOCCN1CCN(C2=Nc3ccccc3Sc3ccccc32)CC1 [Quetiapine],scaled lipid accumulation score,library stock concentration: 5.2 mM,≤ 0
OCCOCCN1CCN(C2=Nc3ccccc3Sc3ccccc32)CC1 [Quetiapine Fumarate],scaled lipid accumulation score,[3],0.061
CN1CCN(C2=Nc3ccccc3Sc3ccc(Cl)cc32)CC1 [Clothiapine],scaled lipid accumulation score,library stock concentration: 5.8 mM,0.413
CCCCC[C@@H](O)/C=C/[C@H]1C(=O)C[C@H](O)[C@@H]1C/C=C\CCCC(=O)O [15(R)-Prostaglandin D2],scaled lipid accumulation score,[1],≤ 0
O=C([O-])[C@H]1/C(=C/CO)O[C@@H]2CC(=O)N21.[Li+] [Clavulanate lithium],scaled lipid accumulation score,library stock concentration: 9.7 mM,≤ 0
CCS(=O)(=O)Nc1ccc2[nH]c(O)c(C(=Nc3ccc(CN4CCCCC4)cc3)c3ccccc3)c2c1 [Hesperadin],scaled lipid accumulation score,[3],≤ 0
same,scaled lipid accumulation score,[2],0.147
Cl.N=C(N)NCCC[C@H](N)C(=O)O,scaled lipid accumulation score,[2],≤ 0
O=S(=O)(O)Oc1ccc(C(c2ccc(OS(=O)(=O)O)cc2)c2ccccn2)cc1 [Sodium Picosulfate],scaled lipid accumulation score,[3],≤ 0
same,scaled lipid accumulation score,[2],≤ -0.001
Cc1ccc(C(=O)Nc2cccc(C(F)(F)F)c2)cc1Nc1nc(-c2cccnc2)nc2c1cnn2C [listing 1 of 2 here],scaled lipid accumulation score,[3],0.942 (active)
same,scaled lipid accumulation score,[2],0.959 (active)
Cc1ccc(C(=O)Nc2cccc(C(F)(F)F)c2)cc1Nc1cncc(C(N)=O)c1,scaled lipid accumulation score,[4],≤ 0
same,scaled lipid accumulation score,[5],0.035
same,scaled lipid accumulation score,[6],≤ 0
same,scaled lipid accumulation score,[2],0.142
Cc1ccc(C(=O)Nc2cccc(C(F)(F)F)c2)cc1Nc1nc(-c2cccnc2)nc2c1cnn2C [listing 2 of 2 here],scaled lipid accumulation score,[4],≤ -0.016
same,scaled lipid accumulation score,[5],≤ -0.016
same,scaled lipid accumulation score,[6],≤ -0.016
same,scaled lipid accumulation score,[2],0.726
"Nc1ncnc2c1ncn2[C@@H]1O[C@H](COP(=O)(O)CP(=O)(O)OP(=O)(O)O)[C@H](O)C1O (stereo partly drawn) [alpha,beta-Methylene adenosine 5'-triphosphate dilithium]",scaled lipid accumulation score,[2],0.242
CCCCC/C=C\C/C=C\C/C=C\C/C=C\CCCC(=O)S[C@H](COCCCCCCCCCCCCCCCC)COP(=O)([O-])OCC[N+](C)(C)C [Arachidonoyl thio-PC],scaled lipid accumulation score,[1],≤ 0
CC(/C=C/C(=O)NO)=C\[C@@H](C)C(=O)c1ccc(N(C)C)cc1 [Trichostatin A],scaled lipid accumulation score,[1],0.793 (active)
CC(C=CC(=O)NO)=CC(C)C(=O)c1ccc(N(C)C)cc1 (stereo not drawn) [Trichostatin A (TSA)],scaled lipid accumulation score,[3],0.515
same,scaled lipid accumulation score,[2],0.663
CC(/C=C/C(=O)NO)=C\[C@@H](C)C(=O)c1ccc(N(C)C)cc1 [Trichostatin-A],scaled lipid accumulation score,library stock concentration: 16.5 mM,0.589
CCCSc1nc(N[C@@H]2C[C@H]2c2ccc(F)c(F)c2)c2nnn([C@@H]3C[C@H](OCCO)[C@@H](O)[C@H]3O)c2n1 [Ticagrelor],scaled lipid accumulation score,[3],≤ 0
same,scaled lipid accumulation score,[2],0.193
CSc1nc(N)c2ncn([C@@H]3O[C@H](COP(=O)(O)OP(=O)(O)O)[C@H](O)C3O)c2n1 (stereo partly drawn),scaled lipid accumulation score,[2],0.082
CO/N=C1\C[C@]2(C[C@@H]3C[C@@H](C/C=C(\C)C[C@@H](C)/C=C/C=C4\CO[C@@H]5[C@H](O)C(C)=C[C@@H](C(=O)O3)[C@]45O)O2)O[C@H](/C(C)=C/C(C)C)[C@H]1C,scaled lipid accumulation score,[2],≤ 0
"OC[C@H]1O[C@@H](n2cnc3c(N[C@H]4CCC[C@@H]4O)ncnc32)[C@@H](O)C1O (stereo partly drawn) [Adenosine, N-(2-hydroxycyclopentyl)-, (1S-trans)- [CAS]]",scaled lipid accumulation score,[2],≤ 0
CN(C)CCCC1(c2ccc(F)cc2)OCc2cc(C#N)ccc21 (stereo not drawn) [Citalopram Hydrobromide],scaled lipid accumulation score,,≤ 0
CN(C)CCC[C@@]1(c2ccc(F)cc2)OCc2cc(C#N)ccc21 [Escitalopram Oxalate],scaled lipid accumulation score,[3],≤ 0
same,scaled lipid accumulation score,[2],0.644
CN(C)CCCC1(c2ccc(F)cc2)OCc2cc(C#N)ccc21 (stereo not drawn) [Citalopram hydrobromide],scaled lipid accumulation score,[2],0.259 and 0.597
CN(C)CCC[C@@]1(c2ccc(F)cc2)OCc2cc(C#N)ccc21 [Escitalopram],scaled lipid accumulation score,[7],0.197
CN(C)CCCC1(c2ccc(F)cc2)OCc2cc(C#N)ccc21 (stereo not drawn) [Citalopram],scaled lipid accumulation score,[7],0.446 and 0.566
same,scaled lipid accumulation score,[2],0.51
Br.CN(C)CCCC1(c2ccc(F)cc2)OCc2cc(C#N)ccc21 (stereo not drawn) [Citalopram hydrobromide],scaled lipid accumulation score,[2],0.952 (active)
CN(C)CCC[C@@]1(c2ccc(F)cc2)OCc2cc(C#N)ccc21,scaled lipid accumulation score,[2],0.614
"CCCCCCCCC#CCC#CCC#CCCCC(=O)O [5,8,11-Eicosatriynoic acid]",scaled lipid accumulation score,[1],≤ -0.021
"CCCCCCCCC#CCC#CCC#CCCCC(=O)O [5,8,11-Eicosatriynoic Acid]",scaled lipid accumulation score,[1],0.059
CCCCCCCCCCCCCCCC(=O)N[C@@H](COP(=O)(O)O)C(=O)O,scaled lipid accumulation score,[1],≤ -0.021
O=C(CCc1ccncc1)NNC(=O)N1Cc2ccccc2Oc2ccc(Cl)cc21,scaled lipid accumulation score,[2],0.105
"CN(C)CCC(c1ccc(Br)cc1)c1ccccn1 (single isomer, unassigned; (+)) [(+)-Brompheniramine maleate]",scaled lipid accumulation score,[2],0.351
CN(C)CCC(c1ccc(Cl)cc1)c1ccccn1 (stereo not drawn) [Chlorpheniramine],scaled lipid accumulation score,[2],≤ 0
CN(C)CC[C@@H](c1ccc(Cl)cc1)c1ccccn1 [Chlorpheniramine (s) maleate],scaled lipid accumulation score,[8],0.181
same,scaled lipid accumulation score,[2],0.005
CN(C)CCC(c1ccc(Cl)cc1)c1ccccn1 (stereo not drawn) [Chlorpheniramine maleate],scaled lipid accumulation score,,0.469
same,scaled lipid accumulation score,library stock concentration: 7.3 mM,0.251
CN(C)CCC(c1ccc(Br)cc1)c1ccccn1 (stereo not drawn) [Brompheniramine maleate],scaled lipid accumulation score,,0.343
same,scaled lipid accumulation score,[2],0.275
CN(C)CCC(c1ccc(Br)cc1)c1ccccn1.O=C(O)/C=C\C(=O)O (stereo not drawn),scaled lipid accumulation score,[2],0.9 (active)
CN(C)CCC(c1ccc(Cl)cc1)c1ccccn1 (stereo not drawn) [Chlorpheniramine Maleate],scaled lipid accumulation score,[3],0.106
same,scaled lipid accumulation score,[2],≤ 0
CN(C)CCC(c1ccc(Cl)cc1)c1ccccn1.O=C(O)/C=C\C(=O)O (stereo not drawn),scaled lipid accumulation score,[2],0.891 (active)
CN(C)CCC(c1ccc(Br)cc1)c1ccccn1 (stereo not drawn) [Brompheniramine hydrogen maleate],scaled lipid accumulation score,[3],0.182
same,scaled lipid accumulation score,[2],0.583
CN(C)CC[C@@H](c1ccc(Cl)cc1)c1ccccn1,scaled lipid accumulation score,[2],0.377
CN(C)CC[C@@H](c1ccc(Cl)cc1)c1ccccn1 [Dexchlorpheniramine maleate],scaled lipid accumulation score,[8],≤ 0
CCOc1nc2cccc(C(=O)OC(C)OC(=O)OC3CCCCC3)c2n1Cc1ccc(-c2ccccc2-c2nn[nH]n2)cc1 (stereo not drawn) [Candesartan Cilexetil],scaled lipid accumulation score,[3],≤ 0
same,scaled lipid accumulation score,[2],≤ 0
CCOc1nc2cccc(C(=O)OC(C)OC(=O)OC3CCCCC3)c2n1Cc1ccc(-c2ccccc2-c2nn[nH]n2)cc1 (stereo not drawn) [Candesartan cilextil],scaled lipid accumulation score,[2],≤ -0.027
"C/C=C/c1ccc(OC)cc1 [Anethole, trans-]",scaled lipid accumulation score,[9],≤ -0.006
C/C=C/c1ccc(OC)cc1 [Anethole],scaled lipid accumulation score,[2],0.104
same,scaled lipid accumulation score,[9],≤ 0
CCCCC/C=C\C\C=C/C=C/C=C/[C@@H](SC[C@H](N)C(=O)O)[C@@H](O)CCCC(=O)O [Leukotriene E4],scaled lipid accumulation score,library stock concentration: 100 uM,0.015
C[C@]1(c2nc3c(C(N)=O)cccc3[nH]2)CCCN1 [Veliparib (ABT-888)],scaled lipid accumulation score,[3],≤ 0
same,scaled lipid accumulation score,[2],≤ 0
C[C@]1(c2nc3c(C(N)=O)cccc3[nH]2)CCCN1 [Veliparib],scaled lipid accumulation score,[4],0.0075
same,scaled lipid accumulation score,[5],≤ -0.0045
same,scaled lipid accumulation score,[6],≤ -0.0045
same,scaled lipid accumulation score,[2],≤ -0.0045
CCCCCCCC/C=C\C/C=C\C/C=C\CCCC(=O)O [Mead acid (20:3 n-9)],scaled lipid accumulation score,[1],0.025
NC(=O)CCC/C=C\C[C@@H]1[C@@H](/C=C/[C@@H](O)CCc2ccccc2)[C@H](O)C[C@@H]1O [17-phenyl trinor Prostaglandin F2.alpha. amide],scaled lipid accumulation score,[1],≤ 0
